Reference: article PMC9911399, “Two distinct binding modes provide the RNA-binding protein RbFox with extraordinary sequence specificity”
Substitutions are numbered along the chain they refer to; changes in the protein carry UniProt numbers. The full ranking holds about 16,000 sequences; the median of “ka relative to ugcaugu” is about 0.0091, and the highest 2% start at about 0.032. This excerpt belongs to a sample that is enriched for the highest values.

T1: RBFOX1 RRM (Homo sapiens, UniProt Q9NWB1 109-208)
T1 sequence: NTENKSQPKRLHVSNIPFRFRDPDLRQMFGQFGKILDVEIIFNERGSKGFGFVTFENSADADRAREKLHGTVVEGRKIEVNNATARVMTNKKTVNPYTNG

B1: UUCCAAA (DNA:RNA)
RNA: GGGAGACCGGAAUUCAGAUUGUCCUUCCAAAUUAAAUCCCGUCGUAGCCACCA
DNA 1: CAATCTGAATTCCGGTCTCCC
DNA 2: TGGTGGCTACGACGGGATT
B2: GACAUUG (DNA:RNA)
RNA: B1 RNA with U25G, U26A, C28A, A29U, A30U, A31G
DNA 1: CAATCTGAATTCCGGTCTCCC
DNA 2: TGGTGGCTACGACGGGATT
B3: GCUAGUA (DNA:RNA)
RNA: B1 RNA with U25G, U26C, C27U, C28A, A29G, A30U
DNA 1: CAATCTGAATTCCGGTCTCCC
DNA 2: TGGTGGCTACGACGGGATT
B4: GCAAACC (DNA:RNA)
RNA: B1 RNA with U25G, U26C, C27A, C28A, A30C, A31C
DNA 1: CAATCTGAATTCCGGTCTCCC
DNA 2: TGGTGGCTACGACGGGATT
B5: GCGUGGG (DNA:RNA)
RNA: GGGAGACCGGAAUUCAGAUUGUCCGCGUGGGUUAAAUCCCGUCGUAGCCACCA
DNA 1: CAATCTGAATTCCGGTCTCCC
DNA 2: TGGTGGCTACGACGGGATT
B6: AGAAUCG (DNA:RNA)
RNA: B5 RNA with G25A, C26G, G27A, U28A, G29U, G30C
DNA 1: CAATCTGAATTCCGGTCTCCC
DNA 2: TGGTGGCTACGACGGGATT
B7: AAGCGGU (DNA:RNA)
RNA: B5 RNA with G25A, C26A, U28C, G31U
DNA 1: CAATCTGAATTCCGGTCTCCC
DNA 2: TGGTGGCTACGACGGGATT
B8: AAAGAAG (DNA:RNA)
RNA: B1 RNA with U25A, U26A, C27A, C28G, A31G
DNA 1: CAATCTGAATTCCGGTCTCCC
DNA 2: TGGTGGCTACGACGGGATT
B9: CGUCCGC (DNA:RNA)
RNA: B5 RNA with G25C, C26G, G27U, U28C, G29C, G31C
DNA 1: CAATCTGAATTCCGGTCTCCC
DNA 2: TGGTGGCTACGACGGGATT
B10: GCUUGUG (DNA:RNA)
RNA: B5 RNA with G27U, G30U
DNA 1: CAATCTGAATTCCGGTCTCCC
DNA 2: TGGTGGCTACGACGGGATT
B11: GCUUCCG (DNA:RNA)
RNA: B5 RNA with G27U, G29C, G30C
DNA 1: CAATCTGAATTCCGGTCTCCC
DNA 2: TGGTGGCTACGACGGGATT
B12: GCUUCUG (DNA:RNA)
RNA: B5 RNA with G27U, G29C, G30U
DNA 1: CAATCTGAATTCCGGTCTCCC
DNA 2: TGGTGGCTACGACGGGATT
B13: GCGCUUC (DNA:RNA)
RNA: B5 RNA with U28C, G29U, G30U, G31C
DNA 1: CAATCTGAATTCCGGTCTCCC
DNA 2: TGGTGGCTACGACGGGATT
B14: GUCCCGC (DNA:RNA)
RNA: B1 RNA with U25G, A29C, A30G, A31C
DNA 1: CAATCTGAATTCCGGTCTCCC
DNA 2: TGGTGGCTACGACGGGATT
B15: ACUGUGU (DNA:RNA)
RNA: B5 RNA with G25A, G27U, U28G, G29U, G31U
DNA 1: CAATCTGAATTCCGGTCTCCC
DNA 2: TGGTGGCTACGACGGGATT
B16: ACCCUUU (DNA:RNA)
RNA: B1 RNA with U25A, U26C, A29U, A30U, A31U
DNA 1: CAATCTGAATTCCGGTCTCCC
DNA 2: TGGTGGCTACGACGGGATT
B17: GACAGCA (DNA:RNA)
RNA: B5 RNA with C26A, G27C, U28A, G30C, G31A
DNA 1: CAATCTGAATTCCGGTCTCCC
DNA 2: TGGTGGCTACGACGGGATT
B18: GUGAAUA (DNA:RNA)
RNA: B1 RNA with U25G, C27G, C28A, A30U
DNA 1: CAATCTGAATTCCGGTCTCCC
DNA 2: TGGTGGCTACGACGGGATT
B19: UGGGGUG (DNA:RNA)
RNA: B5 RNA with G25U, C26G, U28G, G30U
DNA 1: CAATCTGAATTCCGGTCTCCC
DNA 2: TGGTGGCTACGACGGGATT
B20: UGGAAGU (DNA:RNA)
RNA: B5 RNA with G25U, C26G, U28A, G29A, G31U
DNA 1: CAATCTGAATTCCGGTCTCCC
DNA 2: TGGTGGCTACGACGGGATT
B21: UGGAGUU (DNA:RNA)
RNA: B5 RNA with G25U, C26G, U28A, G30U, G31U
DNA 1: CAATCTGAATTCCGGTCTCCC
DNA 2: TGGTGGCTACGACGGGATT
B22: UGGGAAG (DNA:RNA)
RNA: B1 RNA with U26G, C27G, C28G, A31G
DNA 1: CAATCTGAATTCCGGTCTCCC
DNA 2: TGGTGGCTACGACGGGATT
B23: UGGGAGU (DNA:RNA)
RNA: B5 RNA with G25U, C26G, U28G, G29A, G31U
DNA 1: CAATCTGAATTCCGGTCTCCC
DNA 2: TGGTGGCTACGACGGGATT
B24: UGGGGAA (DNA:RNA)
RNA: B1 RNA with U26G, C27G, C28G, A29G
DNA 1: CAATCTGAATTCCGGTCTCCC
DNA 2: TGGTGGCTACGACGGGATT
B25: UGGUGUU (DNA:RNA)
RNA: B5 RNA with G25U, C26G, G30U, G31U
DNA 1: CAATCTGAATTCCGGTCTCCC
DNA 2: TGGTGGCTACGACGGGATT
B26: UGGUGGG (DNA:RNA)
RNA: B5 RNA with G25U, C26G
DNA 1: CAATCTGAATTCCGGTCTCCC
DNA 2: TGGTGGCTACGACGGGATT
B27: UGGGUGU (DNA:RNA)
RNA: B5 RNA with G25U, C26G, U28G, G29U, G31U
DNA 1: CAATCTGAATTCCGGTCTCCC
DNA 2: TGGTGGCTACGACGGGATT
B28: CUGGAAG (DNA:RNA)
RNA: B1 RNA with U25C, C27G, C28G, A31G
DNA 1: CAATCTGAATTCCGGTCTCCC
DNA 2: TGGTGGCTACGACGGGATT
B29: UGGGGAG (DNA:RNA)
RNA: B5 RNA with G25U, C26G, U28G, G30A
DNA 1: CAATCTGAATTCCGGTCTCCC
DNA 2: TGGTGGCTACGACGGGATT
B30: CUGGUGU (DNA:RNA)
RNA: B5 RNA with G25C, C26U, U28G, G29U, G31U
DNA 1: CAATCTGAATTCCGGTCTCCC
DNA 2: TGGTGGCTACGACGGGATT
B31: UCGCAGG (DNA:RNA)
RNA: B5 RNA with G25U, U28C, G29A
DNA 1: CAATCTGAATTCCGGTCTCCC
DNA 2: TGGTGGCTACGACGGGATT

What follows are binders tested against T1, RBFOX1 RRM (assay: EMSA; HiTS-Eq, 1 nM pool, 10 min; buffer printed only for the single-RNA assays: 10 mM Tris pH 7.5, 150 mM NaCl, 3.4 mM EDTA, 0.001% NP-40, 30 C). Conditions: tags: His6 N-terminal (pET28a); label: 5' 32P.
How it was run: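 A pool of RNA with 7 randomized nucleotides, 5′-radiolabelled and with DNA-annealed flanks, was equilibrated at 1 nM for 10 min in 50 µL with purified RbFox RRM, wild type or mutant, across increasing protein concentrations. Free RNA was separated by 8% native PAGE, excised, reverse-transcribed, barcoded by PCR and sequenced. Relative association constants were obtained from read-count changes of each RNA species versus the control reaction and normalised to the cognate motif.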

| Binder | binding signal |
| --- | --- |
| B1 | 0.00275 KA relative to UGCAUGU |
| B2 | 0.0146 KA relative to UGCAUGU |
| B3 | 0.0137 KA relative to UGCAUGU |
| B4 | 0.00398 KA relative to UGCAUGU |
| B5 | 0.0174 KA relative to UGCAUGU |
| B6 | 0.00981 KA relative to UGCAUGU |
| B7 | 0.00838 KA relative to UGCAUGU |
| B8 | 0.00539 KA relative to UGCAUGU |
| B9 | 0.00928 KA relative to UGCAUGU |
| B10 | 0.0418 KA relative to UGCAUGU |
| B11 | 0.0121 KA relative to UGCAUGU |
| B12 | 0.0318 KA relative to UGCAUGU |
| B13 | 0.0175 KA relative to UGCAUGU |
| B14 | 0.0018 KA relative to UGCAUGU |
| B15 | 0.016 KA relative to UGCAUGU |
| B16 | 0.00524 KA relative to UGCAUGU |

| Binder | binding signal |
| --- | --- |
| B17 | 0.0143 KA relative to UGCAUGU |
| B18 | 0.00781 KA relative to UGCAUGU |
| B19 | 0.0422 KA relative to UGCAUGU |
| B20 | 0.0205 KA relative to UGCAUGU |
| B21 | 0.0241 KA relative to UGCAUGU |
| B22 | 0.0374 KA relative to UGCAUGU |
| B23 | 0.0357 KA relative to UGCAUGU |
| B24 | 0.0174 KA relative to UGCAUGU |
| B25 | 0.0267 KA relative to UGCAUGU |
| B26 | 0.0153 KA relative to UGCAUGU |
| B27 | 0.0478 KA relative to UGCAUGU |
| B28 | 0.0188 KA relative to UGCAUGU |
| B29 | 0.0199 KA relative to UGCAUGU |
| B30 | 0.0254 KA relative to UGCAUGU |
| B31 | 0.0168 KA relative to UGCAUGU |
